Data on five compounds can be found in PubChem BioAssay.

For test [1], the target named is Albumin (Bos taurus) (UniProt P02769). Kind of test: bovine serum albumin binders on microarray, profiling panel, artefact control for SMM control protein annotation, biochemical, small-molecule microarray, Alexa647 label, 635/667 nm fluorescence (AID 1118).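 Further: score merges 667 nm emission intensity and signal-to-noise per printed compound spot.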 The conditions noted are these: BSA-A647 binding, fluorescence 635 nm, higher = more signal.
The nature of test [2]: small-molecule microarray binders of probe aXIP, primary screen, biochemical, NeuroSMM set, 635/667 nm fluorescence (AID 1119).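 Further: probe is the protein aXip251-270 applied at 1 µg/mL to compound-printed slides; binding of probe to printed compounds measured as 667 nm fluorescence plus signal to noise.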 The settings on record: higher = more signal, called active from +8 up or from −8 down.
Test [3] can be described thus: small-molecule binders of probe aNOTCH3, primary screen, biochemical, small-molecule microarray, 635/667 nm fluorescence (AID 1120).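 Further: probe is a biotin-tagged antibody raised against NOTCH3 rather than NOTCH3 protein; score merges spot fluorescence near 667 nm with spot signal to noise.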 The conditions noted are these: higher = more signal.
Test [4] is described as follows: small-molecule binders of probe aNOTCH2, primary screen, biochemical, small-molecule microarray, 635/667 nm fluorescence (AID 1121).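 Further: score merges feature fluorescence read at 667 nm with its signal to noise.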 The conditions noted are these: higher = more signal.
In test [5] the target is Carbonic anhydrase 2 (Homo sapiens) (UniProt P00918). Kind of test: CAII small-molecule binders, profiling panel, biochemical, small-molecule microarray, Alexa647-labelled CAII (AID 1122). The conditions noted are these: CAII-A647 binding fluorescence, higher = more signal.
A short description of test [6]: COS7 lysate on small-molecule microarray, probe aHis, 635 nm (AID 1123).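 Further: z-score combines 667nm fluorescence intensity with signal-to-noise per printed compound spot.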 The settings on record: COS7 cell lysate, fluorescence, higher = more signal.
A short description of test [7]: compound binding in COS7 lysate, probe aLAP1, primary screen, cell lysate, small-molecule microarray (AID 1124).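 Further: lysate comes from COS7 cells expressing LAP1 and is applied at 0.3 µg/mL; score merges spot fluorescence near 667 nm with signal-to-noise over triplicate slides.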 The conditions noted are these: probe aLAP1, fluorescence, higher = more signal.
Test [8] has as its system Sam68 (KHDRBS1). Kind of test: Sam68 small-molecule binders, primary screen, biochemical, small-molecule microarray, 635 nm fluorescence (AID 1125).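 Further: score merges 667 nm channel intensity with signal to noise over triplicate slides.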 The settings on record: small-molecule microarray binding, higher = more signal.
The subject of test [9] is Chordin-like protein 2 (CHRDL2). Briefly: CHRDL2 small-molecule binders, primary screen, biochemical, small-molecule microarray, 635 nm fluorescence (AID 1126).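 Further: printed compound slides probed with Chrdl2 protein at 4 µg/mL for 1 h at 4 C; score merges 667 nm emission intensity with signal to noise over three replicate slides.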 The settings on record: small-molecule microarray binding, fluorescence 635 nm; higher = more signal.
In test [10] the target is Concanavalin-A (Canavalia ensiformis) (UniProt P02866). Kind of test: ConA small-molecule binders, primary screen, artefact control for SMM control protein annotation, biochemical, small-molecule microarray, Alexa647 label, 635 nm (AID 1127).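 Further: z combines 667 nm emission intensity with signal-to-noise across three replicate slides.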 The conditions noted are these: ConA-A647 binding fluorescence, higher = more signal.
Test [11] is described as follows: anti-His antibody binders, primary screen, artefact control for SMM control protein annotation, biochemical, small-molecule microarray, 635 nm fluorescence (AID 1128).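 Further: score merges feature fluorescence with signal-to-noise for each printed compound spot.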 The settings on record: anti-His Alexa647 antibody binding, higher = more signal.
The subject of test [12] is Human papillomavirus type 1a E7 protein (residues 1-88). Briefly: HPV1a E7 small-molecule binders, primary screen, biochemical, small-molecule microarray, residues 1-88, 635 nm (AID 1129). The settings on record: small-molecule microarray binding, fluorescence 635 nm; higher = more signal.
For test [13], the target named is Focal adhesion kinase 1 (Homo sapiens) (UniProt Q05397). Kind of test: small-molecule microarray binders of FAK, primary screen, biochemical, 635/667 nm fluorescence, BSA, DTT (AID 1130).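 Further: composite of spot emission at 667 nm and signal to noise over triplicate slides.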 The conditions noted are these: PTK2 binding, 635 nm fluorescence, higher = more signal.
For test [14], the system named is Fibrinogen (Alexa647-labelled). Briefly: fibrinogen binders on compound microarrays, profiling panel, artefact control for SMM control-protein annotation, biochemical, small-molecule microarray, 635/667 nm fluorescence (AID 1131).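 Further: z-score merges 667 nm fluorescence with per-spot signal-to-noise over triplicate slides.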 The conditions noted are these: fibrinogen-A647 binding fluorescence, higher = more signal.
For test [15], the target named is Follistatin (Homo sapiens) (UniProt P19883). Kind of test: follistatin binders on small-molecule microarrays, primary screen, biochemical, small-molecule microarray, 635/667 nm fluorescence (AID 1132). The conditions noted are these: FST binding, 635 nm fluorescence, higher = more signal.
Test [16] deals with Fibroblast growth factor 2 (Homo sapiens) (UniProt P09038). Kind of test: FGF2 binders on small-molecule microarrays, primary screen, biochemical, small-molecule microarray, 635/667 nm fluorescence (AID 1133). The conditions noted are these: small-molecule microarray binding, FGF2, fluorescence 635/667; higher = more signal.
Test [17] in a line: mitochondrial membrane potential change in A549 cells, profiling panel, cell-based, JC-1 fluorescence, basal, 24 h, 100 nL (AID 1138).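 Further: A549 lung adenocarcinoma cells under basal conditions with no added stimulus; test concentration not given here.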 The settings on record: higher = more signal.
For test [18], the system named is Lefty1. Kind of test: Lefty1 binders on small-molecule microarrays, primary screen, biochemical, small-molecule microarray, 635/667 nm fluorescence (AID 1139). The conditions noted are these: small-molecule microarray binding, fluorescence 635/667; higher = more signal.
Test [19] deals with wheat germ agglutinin (Triticum aestivum), Alexa647-labelled. Briefly: wheat germ agglutinin binders on compound microarrays, profiling panel, artefact control for SMM control-protein annotation, biochemical, small-molecule microarray, 635/667 nm fluorescence (AID 1140).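 Further: score merges 667 nm feature emission with signal to noise over triplicate slides.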 The settings on record: WGA-A647 binding, 635 nm fluorescence, higher = more signal.
The target in test [20] is Luciferin 4-monooxygenase (Photinus pyralis) (UniProt P08659). Briefly: firefly luciferase enzyme inhibitors, primary screen, biochemical, luminescence, purified enzyme, 2006 set (AID 1141).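 Further: cell-free assay with purified firefly luciferase at 100 ng per well in PBS; test concentration not given here.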 The conditions noted are these: SteadyGlo luminescence, 30 min, higher = more signal, called active from +8 up or from −8 down.

The structures appear in SMILES notation. The source made the active and inactive calls.

Chain of Fibroblast growth factor 2 (Homo sapiens) (P09038 whole entry, looked up): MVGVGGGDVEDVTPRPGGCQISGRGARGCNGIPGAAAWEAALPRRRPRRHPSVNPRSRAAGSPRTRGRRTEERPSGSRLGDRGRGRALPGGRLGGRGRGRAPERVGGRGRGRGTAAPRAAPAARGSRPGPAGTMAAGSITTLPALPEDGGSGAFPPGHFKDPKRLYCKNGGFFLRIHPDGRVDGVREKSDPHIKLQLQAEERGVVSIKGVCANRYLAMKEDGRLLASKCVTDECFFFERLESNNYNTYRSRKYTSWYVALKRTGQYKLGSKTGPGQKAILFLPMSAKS
Chain of Luciferin 4-monooxygenase (Photinus pyralis) (P08659 whole entry, looked up): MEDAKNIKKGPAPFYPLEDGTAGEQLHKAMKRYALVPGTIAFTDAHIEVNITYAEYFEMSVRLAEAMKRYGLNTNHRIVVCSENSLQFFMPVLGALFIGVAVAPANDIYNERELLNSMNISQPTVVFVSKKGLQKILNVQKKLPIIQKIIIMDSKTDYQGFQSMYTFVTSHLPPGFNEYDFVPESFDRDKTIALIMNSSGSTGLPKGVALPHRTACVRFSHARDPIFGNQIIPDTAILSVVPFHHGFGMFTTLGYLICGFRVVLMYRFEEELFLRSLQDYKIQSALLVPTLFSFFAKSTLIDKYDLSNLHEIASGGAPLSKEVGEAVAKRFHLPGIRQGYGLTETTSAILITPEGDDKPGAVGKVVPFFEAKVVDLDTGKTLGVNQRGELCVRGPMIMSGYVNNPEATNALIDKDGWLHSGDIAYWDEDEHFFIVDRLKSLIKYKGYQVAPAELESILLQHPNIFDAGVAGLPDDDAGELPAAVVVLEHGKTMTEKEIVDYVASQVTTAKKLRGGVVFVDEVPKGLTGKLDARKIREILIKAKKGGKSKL
Chain of Albumin (Bos taurus) (P02769 whole entry, looked up): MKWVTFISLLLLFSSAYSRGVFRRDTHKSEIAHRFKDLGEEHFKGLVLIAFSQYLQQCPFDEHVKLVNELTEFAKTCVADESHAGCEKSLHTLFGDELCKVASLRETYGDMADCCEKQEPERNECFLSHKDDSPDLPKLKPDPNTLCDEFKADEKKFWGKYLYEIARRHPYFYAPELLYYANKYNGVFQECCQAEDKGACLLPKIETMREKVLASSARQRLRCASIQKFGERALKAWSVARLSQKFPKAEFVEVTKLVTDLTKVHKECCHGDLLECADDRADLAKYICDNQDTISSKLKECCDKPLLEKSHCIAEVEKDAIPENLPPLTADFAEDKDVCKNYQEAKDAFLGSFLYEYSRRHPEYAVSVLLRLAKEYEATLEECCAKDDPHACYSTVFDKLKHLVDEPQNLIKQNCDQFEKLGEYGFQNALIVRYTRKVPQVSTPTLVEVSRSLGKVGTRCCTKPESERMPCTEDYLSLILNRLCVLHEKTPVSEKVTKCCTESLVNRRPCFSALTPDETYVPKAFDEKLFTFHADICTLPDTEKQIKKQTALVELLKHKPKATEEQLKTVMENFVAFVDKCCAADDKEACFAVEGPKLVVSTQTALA
Chain of Focal adhesion kinase 1 (Homo sapiens) (Q05397 whole entry, looked up): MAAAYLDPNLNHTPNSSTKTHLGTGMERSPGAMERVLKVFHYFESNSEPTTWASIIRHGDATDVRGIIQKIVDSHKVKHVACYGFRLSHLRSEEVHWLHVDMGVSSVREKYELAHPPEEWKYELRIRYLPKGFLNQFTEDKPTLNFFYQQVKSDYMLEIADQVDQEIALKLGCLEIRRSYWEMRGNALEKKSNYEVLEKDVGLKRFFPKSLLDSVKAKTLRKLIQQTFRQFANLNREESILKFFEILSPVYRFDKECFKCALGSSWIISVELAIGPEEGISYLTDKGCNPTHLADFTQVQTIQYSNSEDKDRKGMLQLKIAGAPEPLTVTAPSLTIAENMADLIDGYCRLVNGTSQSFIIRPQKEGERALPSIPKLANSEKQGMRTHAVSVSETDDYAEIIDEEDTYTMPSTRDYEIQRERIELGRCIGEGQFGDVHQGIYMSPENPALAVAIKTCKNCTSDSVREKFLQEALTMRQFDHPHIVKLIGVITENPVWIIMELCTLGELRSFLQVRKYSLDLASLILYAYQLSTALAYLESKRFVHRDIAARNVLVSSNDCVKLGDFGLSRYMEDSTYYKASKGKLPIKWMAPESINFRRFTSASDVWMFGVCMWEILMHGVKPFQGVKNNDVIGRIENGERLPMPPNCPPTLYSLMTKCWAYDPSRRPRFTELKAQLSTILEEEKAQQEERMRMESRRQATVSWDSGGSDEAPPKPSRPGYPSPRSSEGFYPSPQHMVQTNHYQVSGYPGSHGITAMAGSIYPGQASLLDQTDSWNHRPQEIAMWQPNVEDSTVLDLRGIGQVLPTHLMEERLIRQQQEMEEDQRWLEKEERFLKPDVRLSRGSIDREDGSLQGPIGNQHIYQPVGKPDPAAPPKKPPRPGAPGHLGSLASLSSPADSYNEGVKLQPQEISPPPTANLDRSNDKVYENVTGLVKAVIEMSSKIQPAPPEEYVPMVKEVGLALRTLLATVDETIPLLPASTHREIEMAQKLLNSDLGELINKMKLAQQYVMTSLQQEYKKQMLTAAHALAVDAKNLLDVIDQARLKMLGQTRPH
Chain of Concanavalin-A (Canavalia ensiformis) (P02866 whole entry, looked up): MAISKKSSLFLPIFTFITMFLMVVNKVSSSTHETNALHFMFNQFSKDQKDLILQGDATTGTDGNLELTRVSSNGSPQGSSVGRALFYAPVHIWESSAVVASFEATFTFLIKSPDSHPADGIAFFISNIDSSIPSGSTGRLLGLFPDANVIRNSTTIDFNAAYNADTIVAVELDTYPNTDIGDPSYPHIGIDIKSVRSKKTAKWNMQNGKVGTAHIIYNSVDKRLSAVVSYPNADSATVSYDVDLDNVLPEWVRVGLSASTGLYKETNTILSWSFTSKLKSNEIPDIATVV
Chain of Follistatin (Homo sapiens) (P19883 whole entry, looked up): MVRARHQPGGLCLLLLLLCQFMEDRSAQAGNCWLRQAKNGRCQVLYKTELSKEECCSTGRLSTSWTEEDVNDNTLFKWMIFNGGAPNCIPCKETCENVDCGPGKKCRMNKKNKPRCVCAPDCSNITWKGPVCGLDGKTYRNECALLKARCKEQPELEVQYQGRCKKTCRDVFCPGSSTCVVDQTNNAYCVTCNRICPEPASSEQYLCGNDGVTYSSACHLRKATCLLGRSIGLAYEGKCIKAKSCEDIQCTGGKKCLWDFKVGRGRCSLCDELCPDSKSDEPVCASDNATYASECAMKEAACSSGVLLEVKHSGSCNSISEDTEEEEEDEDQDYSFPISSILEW

In the case of `Cc1ccc([C@@H]2C[C@@H](Sc3ccccc3)[C@H](C(=O)O)CN2S(=O)(=O)c2ccc(C)cc2)cc1`, the composite z-score came out at 0.26 in [1]; 0.171 in test [3]; 0.0019 in test [4]; 0.726 in test [5]; 2.89 in test [6]; 0.986 in [7]. Besides, the composite z-score in test [8] was 1.29; in [9], -0.144; in test [10] it was 1.03; in [11], 1.98; in test [12], 1.26; in test [13], 0.373. Besides, the composite z-score in [14] amounted to 0.956; in [15], 0.868; in [16], 0.507; in test [18] it was 0.589; in [19], 1.14. For the same compound, the composite Z-score in test [2] was -0.571 (inactive). The z-score was -1.42 in test [17] and 1.88 (inactive) in test [20].
Take `CCOC(=O)C[C@H]1[C@H](OC(=O)c2cc3ccccc3oc2=O)[C@@H](NC(=O)c2ccccc2)c2cc(OCCCO)ccc2N1C(=O)c1ccc2ccccc2n1`: the composite z-score is -0.117 in [1]; 0.0496 in test [3]; 0.655 in test [4]; 0.515 in test [5]; 0.922 in test [6]; 0.0418 in [7]. Moreover, the composite z-score in test [8] was 0.845; in test [9], 0.651; in test [10], 0.821; in test [11], 0.255; in test [12], 0.625; in test [13] it was -0.148. The composite z-score came out at 0.586 in test [14]; 1.19 in test [15]; 0.563 in test [16]; 0.87 in test [18]; 0.345 in [19]. Also, in test [2], the composite Z-score is 0.315 (inactive). Besides, the z-score is -0.339 in [17] and 0.409 (inactive) in [20].
For the compound `COc1ccccc1CN1C(=O)c2ccccc2[C@@H](C(=O)NC2CC2)[C@@H]1c1ccc(CO)cc1`, the composite z-score in test [1] is -1.07; in test [3], 0.0522; in test [4], -0.0449; in test [5], 0.602; in [6], 1.05; in [7] it was 0.849. In addition, the composite z-score in [8] stood at 1.31; in test [9], 0.837; in [10] it was 1.14; in test [11], 2.77; in test [12] it was 1.23; in test [13], 0.344. The composite z-score in [14] was 0.725; in test [15], 1.42; in test [16], 1.66; in test [18] it was 1.5; in [19] it was 0.85. In addition, the composite Z-score in test [2] was 0.0824 (inactive). For the same compound, the values for the z-score in test [17] and in test [20] were 1.76 and -0.659 (inactive), respectively.
Consider `C[N+](C)(C)CCCCNC(=O)[C@H]1C[C@H]2C(=O)N3CCC[C@H]3C(=O)N2[C@H]1c1cccc(OCCO)c1`, for which the composite z-score in [1] was -1.75; in [3], -0.0663; in [4] it was -0.0942; in test [5], 0.73; in test [6] it was 0.647; in [7], 0.815. In addition, the composite z-score in test [8] was -0.531; in [9], 1.3; in test [10] it was -0.303; in test [11] it was 3.3; in test [12], -1.41; in test [13], -0.444. Further, the composite z-score is -0.944 in test [14]; 1.43 in test [15]; 1.41 in test [16]; 0.974 in test [18]; -1.48 in test [19]. In test [2], the composite Z-score was -0.166 (inactive). In addition, the figures for the z-score in [17] and in [20] were -0.613 and -0.677 (inactive), respectively.
In the case of `COCCOC(=O)N1C(=O)[C@@]2(c3ccccc31)[C@H](c1ccc(O)cc1)N1[C@H](c3ccccc3)[C@H](c3ccccc3)OC(=O)[C@H]1[C@@H]2C(=O)Nc1nc2ccccc2s1`, the composite z-score in test [1] was 0.827; in [3], 0.351; in test [4], -0.0956; in test [5] it was 0.498; in test [6], 1.98; in test [7] it was 0.384. The composite z-score in test [8] was 1.3; in test [9], -0.172; in test [10] it was 1.2; in [11], 1.97; in [12], 1.17; in [13] it was 0.475. Besides, the composite z-score in test [14] was found to be 0.961; in [15] it was 0.695; in test [16] it was 0.408; in test [18] it was 0.259; in test [19], 1.14. The composite Z-score in [2] is -0.434 (inactive). Besides, the z-score in [17] was -2.42; in test [20] it was -1.32 (inactive).
